Screens from PubChem BioAssay.
iPSC survival up: enhancers of human iPSC single-cell survival; 360,000 compounds, 0.044% hits; survival enhancement, % at 20 µM; hiPSC single-cell survival, ATPlite luminescence; 100% = ROCK inhibitor wells, 0% = DMSO; in the data active = survival enhancement above about 18%;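 also: cells exposed to compounds for 16 hours before the ATP read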
beta cell repl: inducers of beta-cell replication in MIN6 cells. MIN6 cells proliferation, ATPlite luminescence, 48 h; cells starved in 0.2% serum; 100% = growth in 10% serum. proliferation, % at 10 µM. 330,000 compounds, 0.29% hits;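 active = compounds whose signal lies at least 3.5 SD above the mean of all wells on their plate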
Myeloid diff 2: myeloid differentiation induction | ER-HoxA9 myeloid progenitors, lysozyme-GFP differentiation, flow cytometry | 360,000 compounds, 1% hits | calls only at 10 µM;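 active = normalized GFP-positive differentiation at or above the plate's own cutoff, the solvent-only control mean plus 3 SD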;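 also: cells exposed to compound for four days before flow analysis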
ABCB6 inh 2: human ABCB6 transporter inhibition; Q9NP58; K562-ABCB6 porphyrin accumulation, flow cytometry, 1 h; stronger effect = lower value; fluorescence ratio to DMSO, % at 10 µM; 360,000 compounds, 0.19% hits; AID 602162;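 active = fluorescence ratio to DMSO below 75%, the collection mean minus 3 SD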;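 also: signal is porphyrin accumulated inside mitochondria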
Target sequence (Q9NP58 whole entry, looked up): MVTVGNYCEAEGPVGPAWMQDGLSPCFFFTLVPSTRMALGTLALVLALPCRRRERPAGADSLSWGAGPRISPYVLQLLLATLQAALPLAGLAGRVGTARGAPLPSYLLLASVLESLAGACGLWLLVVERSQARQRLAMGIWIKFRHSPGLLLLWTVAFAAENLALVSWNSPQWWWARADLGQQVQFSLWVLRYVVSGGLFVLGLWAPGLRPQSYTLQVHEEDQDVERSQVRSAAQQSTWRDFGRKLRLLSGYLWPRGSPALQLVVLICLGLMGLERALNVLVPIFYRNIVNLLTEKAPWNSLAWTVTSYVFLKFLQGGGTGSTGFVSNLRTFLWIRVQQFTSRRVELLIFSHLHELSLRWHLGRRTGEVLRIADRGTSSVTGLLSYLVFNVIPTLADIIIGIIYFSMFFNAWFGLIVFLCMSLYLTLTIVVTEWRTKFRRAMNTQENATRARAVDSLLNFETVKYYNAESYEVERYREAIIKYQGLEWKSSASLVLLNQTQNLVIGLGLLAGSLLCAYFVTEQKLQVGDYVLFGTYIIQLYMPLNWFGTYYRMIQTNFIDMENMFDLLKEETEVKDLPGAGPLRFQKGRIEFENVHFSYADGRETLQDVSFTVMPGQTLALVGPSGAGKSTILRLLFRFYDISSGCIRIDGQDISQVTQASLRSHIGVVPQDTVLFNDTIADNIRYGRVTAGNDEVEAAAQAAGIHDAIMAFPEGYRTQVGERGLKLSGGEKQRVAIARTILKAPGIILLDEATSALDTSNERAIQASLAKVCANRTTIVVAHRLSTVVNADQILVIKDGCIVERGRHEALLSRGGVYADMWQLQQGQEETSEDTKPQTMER
H9c2 protect: protects H9c2 cardiomyocytes from peroxide injury | H2O2 injury protection, ATPLite, 2 h | protection from H2O2 cell death, % at 20 µM | 360,000 compounds, 0.63% hits | AID 588492;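 active = compounds giving at least 50% protection of heart cells from peroxide-induced death in the single-dose screen, raw or plate-pattern-corrected value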
Myeloid diff CP1: promotes myeloid progenitor differentiation; shares compounds with Myeloid diff 2; ER-HoxA9 myeloid progenitors, GFP/Mac1 double-positive flow; calls only; 2,300 compounds, 2% hits; AID 651706;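 active = share of green or green-and-red cells above 9 and 9% in run 1 or 4 and 3% in run 2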
GFP autofluor: compound fluorescence in myeloid differentiation counter-screen | shares compounds with Myeloid diff 2 | ER-HoxA9 myeloid progenitors, no estrogen, GFP autofluorescence flow cytometry; vehicle wells 0%, positive control 100% | fluorescence response, % (concentration not given with the values) | 2,300 compounds, 7.4% hits;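 active = over 5% cells positive for green fluorescent reporter, or over 2% positive for both it and APC stain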
Hits are given with their value; n = inactive; x = no result given; + = active, no number. Sampled rows, rich in hits. Any-hit rate of the full collection: about 2.2%.

SMILES	iPSC survival up	beta cell repl	Myeloid diff 2	ABCB6 inh 2	H9c2 protect	Myeloid diff CP1	GFP autofluor
COc1ccc(-c2sc3ccccc3c2-c2ccc(OCCN3CCCCC3)cc2)cc1	n	n	n	n	n	x	x
CC(=O)Nc1ccc(NC(=O)CSc2nccn2Cc2ccccc2)cc1	n	n	+	n	n	n	n
CCOc1ccc(-n2nnc3c(=O)n(CC(=O)Nc4cc(C)on4)cnc32)cc1	n	n	n	n	n	x	x
COc1cc(-c2c(CCO)sc3ccccc23)cc(OC)c1OC	n	x	+	n	x	n	n
Cn1c(C(=O)O)c(C=O)c2ccccc21	n	n	n	n	n	x	x
Cc1ccc(-c2nn3c(C)nnc3s2)cc1NC(=O)CSc1ccc(Cl)cc1	n	n	+	n	n	+	n
O=C(c1ccccc1)N(Cc1ccccc1)Cc1ccccc1	n	n	n	n	n	x	x
c1ccc(C2=NOC(c3nnc(-c4ccccc4)o3)C2)cc1 (configuration not stated)	n	n	n	n	n	x	x
COC(=O)c1ccc(NC(=S)NC2CCCCC2C)cc1 (configuration not stated)	n	n	+	n	n	n	n
CCc1c(C)nc2ncnn2c1NC1CCCc2ccccc21 (configuration not stated)	n	n	n	n	n	n	n
CC(=O)C(=Cc1cccc(C#N)c1)C(=O)c1ccccc1	n	x	n	n	n	x	x
O=S(=O)(NC1CCN(Cc2ccccc2)CC1)c1cccc2cccnc12	n	n	n	n	n	n	n
COc1cc(NC(=S)Nc2ccccn2)c(OC)cc1Cl	n	n	n	n	n	n	n
COc1ccc(Oc2nc(C)cc(C)c2C#N)cc1	n	n	n	n	n	x	x
CCOC(=O)Cc1cnc(NC(=O)NC(C(=O)OCC)(c2ccccc2)C(F)(F)F)s1 (configuration not stated)	n	n	n	n	n	n	n
CCOC(=O)C1=C(Cn2cnc3ccccc32)NC(=O)NC1c1cc(C)ccc1C (configuration not stated)	n	n	x	n	n	x	x
C[C@@H]1O[C@@H](OC[C@H]2O[C@@H](Oc3cc(O)c4c(=O)cc(-c5ccc(O)c(O)c5)oc4c3)[C@H](O)[C@@H](O)[C@@H]2O)[C@H](O)[C@H](O)[C@H]1O	n	n	n	n	n	x	x
CCCCCCC1CCC(C(=O)Nn2c(C)nc3ccccc3c2=O)CC1 (configuration not stated)	n	n	n	n	n	n	n
COc1ccc(COCC(O)CN2CCOCC2)cc1OC (configuration not stated)	n	n	n	n	n	x	x
COC(=O)c1ccccc1NC(=O)C1CC=CCC1C(=O)O (configuration not stated)	n	n	n	n	n	n	n
Cc1ccc(-c2nc(SCC(=O)NCC3CCCO3)c(-c3ccc(C)cc3)[nH]2)cc1 (configuration not stated)	n	n	n	n	n	n	n
CN(C(=O)c1cccc(NC(=O)Cc2ccc(NC(=O)C3CCN(C(=O)C4CC4)CC3)cc2)c1)C1CCCCC1	n	x	n	n	n	n	n
CC(=O)c1c(Cl)nc2cccc3c2c1-c1ccccc1C3=O	n	n	n	n	n	n	n
Cc1ccc(NC(=O)CCc2c(C)nc3ncnn3c2C)cc1	n	n	n	n	n	x	x
NC(=O)c1ccsc1NC(=O)CCS(=O)(=O)c1ccc(F)cc1	n	n	+	n	n	n	n
SMILES	iPSC survival up	beta cell repl	Myeloid diff 2	ABCB6 inh 2	H9c2 protect	Myeloid diff CP1	GFP autofluor
CCC1(CC)NC(=O)N(CC(=O)N2CCc3ccccc32)C1=O	n	n	n	n	n	x	x
Cc1c(OCC(=O)NCc2ccccn2)ccc2c(-c3ccccc3)cc(=O)oc12	n	n	+	n	n	n	n
Cc1nc(N2CCN(S(=O)(=O)c3ccccc3)CC2)c2c3c(sc2n1)CC(C)CC3 (configuration not stated)	n	x	n	n	n	x	x
CCOC(=O)c1cccc(NC(=O)CCNS(=O)(=O)c2cc(Br)cnc2N)c1	n	n	n	n	n	x	x
C/C(=N\NC(=O)COc1ccccc1-c1ccccc1)c1ccccn1	n	n	x	n	n	x	x
COc1ccc([C@H]2[C@@H]3C=CCC[C@@]3(C)C(=O)N2Cc2ccccc2)cc1Cl	n	n	n	n	n	n	n
Cc1ccc(CCN2CC(C(=O)NCCN3CCCCCC3)CC2=O)cc1 (configuration not stated)	n	n	n	n	n	x	x
CCC(C)(C)n1nnnc1C(C(C)C)N1CCC(C(N)=O)CC1 (configuration not stated)	n	n	n	n	n	x	x
CCOc1ccc(NC(C(=O)Nc2cccc(C(C)=O)c2)c2ccccc2)cc1 (configuration not stated)	n	n	n	n	n	x	x
S=c1nc(-c2ccccc2Cl)n(Cc2cccnc2)c2c1CCCC2	n	n	n	n	n	x	x
Cc1nc(SCC(=O)NCC2CCCO2)c2cc(-c3ccccc3)sc2n1 (configuration not stated)	n	n	n	n	n	n	n
O=C(COC(=O)c1cccnc1Cl)NCc1ccc(F)cc1	n	n	n	n	n	x	x
CCC(Sc1nc2ccccc2o1)C(=O)O (configuration not stated)	n	n	n	n	n	x	x
COc1ccc(-c2cc(=O)oc3c(C)c(OCC(=O)N(C)C)ccc23)cc1	n	n	+	n	n	n	n
COCCn1c(=O)[nH]c(=O)c2c1nc(-c1cc(Br)c3c(c1)OCO3)n2Cc1ccccc1	n	n	n	n	n	x	x
O=C(c1ccc(S(=O)(=O)c2ccccc2Cl)c([N+](=O)[O-])c1)N1CCCCCC1	n	n	+	n	n	n	n
CC1=CC(C)(C)N(C(=O)CCl)c2cc(C)ccc21	n	n	n	n	n	n	n
Cc1ccc2cc(C#N)c(SCC(=O)NCC3CCCO3)nc2c1 (configuration not stated)	n	n	n	n	n	n	n
O=C(C1=C(O)C(=O)N(CCCN2CCOCC2)C1c1ccccn1)c1cc2ccccc2o1 (configuration not stated)	n	n	n	n	n	n	n
COc1ccccc1Nc1ncnc2c1cnn2-c1cccc(C)c1	n	n	n	n	n	x	x
CCOc1ccc(N2CC(C(=O)NCc3ccc(F)cc3)CC2=O)cc1 (configuration not stated)	n	n	n	n	n	x	x
Cc1c2ccccc2nc2c(F)c(NCCO)c(F)c(F)c12	n	n	+	n	n	n	78
CCN1CCc2c(sc(NC(=O)c3ccc(C(=O)c4ccccc4)cc3)c2C(N)=O)C1	n	n	n	n	n	x	x
Cc1cccc(C)c1NC(=O)C1(N2C(=O)CC2c2ccccc2)CCCCC1 (configuration not stated)	n	n	n	n	n	x	x
c1ccc(Cn2ncc3c(NCc4ccco4)ncnc32)cc1	n	n	n	n	n	n	n
COC(=O)c1ccc(NC(=O)C(=O)N2CCN(C(=S)Nc3ccc(C)cc3)CC2)cc1	n	n	n	n	n	n	n
CCCCOc1ccc(OC(=O)Nc2cc(Cl)ccc2OC)cc1	n	n	n	n	n	+	n
